For experiment [1], the system named is Plasmodium falciparum Sir2 (PF13_0152, Sir2A). The experiment can be described thus: Plasmodium falciparum Sir2A binding compounds – biochemical, small-molecule microarray, 635 nm fluorescence, primary screen (AID 1098).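 Further: score merges spot fluorescence intensity with its signal-to-noise ratio.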 The conditions noted are these: fluorescence 635 nm, higher = more signal.
Experiment [2] in a line: probe aDKK1 binding to arrayed compounds – biochemical, biotinylated probe, 635/667 nm fluorescence, primary screen (AID 1099).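 Further: score merges 667nm spot fluorescence with signal to noise across triplicate slides.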 The conditions noted are these: small-molecule microarray, higher = more signal.
Experiment [3] is described as follows: probe aCHRDL2 binding to arrayed compounds – biochemical, biotinylated probe, 635/667 nm fluorescence, primary screen (AID 1100). The conditions noted are these: small-molecule microarray, higher = more signal.
Experiment [4] is described as follows: change in splice reporter luminescence, either direction, cell-based, HEK293, spliceosome inhibition project, primary screen (AID 1101).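 Further: HEK293 cells carrying a splicing-competent luciferase reporter gene; test concentration not given here.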 To be noted: HEK293 splicing luciferase reporter, 24 h, higher = more signal, called active from +8 up or from −8 down.
Experiment [5] concerns the target Fibroblast growth factor 10 (Homo sapiens) (UniProt O15520). The experiment can be described thus: compounds binding fibroblast growth factor 10 – biochemical, small-molecule microarray, 635 nm fluorescence, primary screen (AID 1102). To be noted: FGF10 binding, fluorescence 635 nm, higher = more signal.
The subject of experiment [6] is glycogen synthase kinase-3 (GSK3A per assay name; protocol says GSK3B). The experiment can be described thus: compounds binding glycogen synthase kinase-3 – biochemical, small-molecule microarray, 635 nm fluorescence, GSK3A, primary screen (AID 1103). Further: the record names both GSK3A and GSK3B. The conditions noted are these: fluorescence 635 nm, higher = more signal.
The target in experiment [7] is Epidermal growth factor receptor (Homo sapiens) (UniProt P00533). The experiment in a line: compounds binding epidermal growth factor receptor – biochemical, small-molecule microarray, 635 nm fluorescence, primary screen (AID 1104).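 Further: score merges 667 nm emission intensity with spot signal to noise over triplicate slides.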 To be noted: EGFR binding, higher = more signal.
The target of experiment [8] is Follistatin-related protein 3 (Homo sapiens) (UniProt O95633). The experiment can be described thus: compounds binding follistatin-related protein 3 – biochemical, small-molecule microarray, 635 nm fluorescence, primary screen (AID 1105).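 Further: score merges emission near 667 nm and signal to noise per printed spot across three slides.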 To be noted: FSTL3 binding, higher = more signal.
Experiment [9] concerns the target Dickkopf-related protein 1 (Homo sapiens) (UniProt O94907). The experiment can be described thus: small molecules binding DKK1 protein – biochemical, small-molecule microarray, 635 nm fluorescence scan, primary screen (AID 1106).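 Further: score merges emission near 667 nm with signal to noise over three replicate slides.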 To be noted: higher = more signal.
The test system of experiment [10] is Inhibin beta A chain (activin A). The experiment can be described thus: small molecules binding activin A – biochemical, small-molecule microarray, 635 nm fluorescence scan, primary screen (AID 1107).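 Further: mouse activin A protein probed at 4.33 µg/mL on printed slides; score merges bound-protein fluorescence near 667 nm with spot signal-to-noise.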 The conditions noted are these: INHBA, higher = more signal.
For experiment [11], the system named is Human papillomavirus type 1a protein E7 (residues 44-93). The experiment can be described thus: small molecules binding HPV E7 44-93 – biochemical, small-molecule microarray, residues 44-93, 635 nm fluorescence, primary screen (AID 1108).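 Further: E7 fragment applied at 1 µg/mL in TBST for 1 h at 4 C; score combines spot fluorescence with its signal to noise ratio.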 The conditions noted are these: fluorescence 635 nm, higher = more signal.
The nature of experiment [12]: hepatitis C replication reporter changes, two-sided – Huh7 cells, luciferase reporter, HCV replication inhibitor project, primary screen (AID 1109).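 Further: huh7 hepatoma cells harbouring a luciferase neomycin HCV replicon reporter; luciferase luminescence as measure of HCV replicon replication; test concentration not given here.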 The conditions noted are these: Huh7 HCV replicon luciferase reporter, 48 h; higher = more signal. On the technique in general: A reporter such as luciferase makes a cellular process visible.
Experiment [13] concerns the target Left-right determination factor 2 (Homo sapiens) (UniProt O00292). The experiment can be described thus: small molecules binding LEFTY2 protein – biochemical, small-molecule microarray, 635 nm fluorescence scan, primary screen (AID 1110). The conditions noted are these: higher = more signal.
Experiment [14] addresses Calmodulin-1 (Homo sapiens) (UniProt P0DP23). The experiment in a line: small molecules binding calmodulin-1 with EGTA – biochemical, small-molecule microarray, Cy5-labelled CALM1, profiling panel (AID 1111).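 Further: labelled calmodulin applied in Tris saline Tween buffer holding calcium plus EGTA and DTT.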 To be noted: Cy5-CALM1 binding fluorescence, higher = more signal.
The target is the same in experiment [15]. The experiment can be described thus: small molecules binding Ca-loaded calmodulin-1 – biochemical, small-molecule microarray, Cy5-labelled CALM1, plus calcium, artefact control for SMM control-protein annotation, profiling panel (AID 1112).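 Further: score merges spot fluorescence with signal to noise from triplicate slides.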 The conditions noted are these: Cy5-CALM1 binding fluorescence, higher = more signal.
A short description of experiment [16]: probe aWnt5a binding to arrayed compounds – biochemical, biotinylated probe, 635/667 nm fluorescence, primary screen (AID 1113).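 Further: score merges 667 nm fluorescence intensity with signal-to-noise per printed feature.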 To be noted: small-molecule microarray, higher = more signal.
Experiment [17] in a line: probe aShh binding to arrayed compounds – biochemical, biotinylated probe, 635/667 nm fluorescence, primary screen (AID 1114).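 Further: probe is biotin-labelled aShh protein from a stem cell growth factor screen; measures binding of labelled protein to compounds printed on the slide; score merges feature fluorescence at 667 nm with signal-to-noise.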 To be noted: small-molecule microarray, higher = more signal.
Experiment [18] in a line: probe aNog binding to arrayed compounds – biochemical, biotinylated probe, 635/667 nm fluorescence, primary screen (AID 1115).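 Further: probe is biotinylated aNog protein used at 0.15 µg/mL for 1 h at 4 C; z-score combines 667 nm fluorescence of each spot with its signal to noise.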 To be noted: small-molecule microarray, higher = more signal.
The target of experiment [19] is Torsin-1A-interacting protein 1 (Homo sapiens) (UniProt Q5JTV8). The experiment can be described thus: compound microarray binding of lysate hLAP1 – cell lysate, small-molecule microarray, COS7 lysate, 635/667 nm fluorescence, primary screen (AID 1116). To be noted: 635 nm fluorescence, higher = more signal.
Experiment [20] deals with Alpha-bungarotoxin (Bungarus multicinctus) (UniProt P60615). The experiment can be described thus: compounds binding labelled alpha-BTX control protein – biochemical, small-molecule microarray, Alexa647 label, 635/667 nm fluorescence, artefact control for SMM control protein annotation, profiling panel (AID 1117). The conditions noted are these: alpha-BTX-A647 binding fluorescence, higher = more signal.

Consider five molecules from PubChem BioAssay.

Active and inactive are the calls of the source.

Chain of Torsin-1A-interacting protein 1 (Homo sapiens) (Q5JTV8 whole entry, looked up): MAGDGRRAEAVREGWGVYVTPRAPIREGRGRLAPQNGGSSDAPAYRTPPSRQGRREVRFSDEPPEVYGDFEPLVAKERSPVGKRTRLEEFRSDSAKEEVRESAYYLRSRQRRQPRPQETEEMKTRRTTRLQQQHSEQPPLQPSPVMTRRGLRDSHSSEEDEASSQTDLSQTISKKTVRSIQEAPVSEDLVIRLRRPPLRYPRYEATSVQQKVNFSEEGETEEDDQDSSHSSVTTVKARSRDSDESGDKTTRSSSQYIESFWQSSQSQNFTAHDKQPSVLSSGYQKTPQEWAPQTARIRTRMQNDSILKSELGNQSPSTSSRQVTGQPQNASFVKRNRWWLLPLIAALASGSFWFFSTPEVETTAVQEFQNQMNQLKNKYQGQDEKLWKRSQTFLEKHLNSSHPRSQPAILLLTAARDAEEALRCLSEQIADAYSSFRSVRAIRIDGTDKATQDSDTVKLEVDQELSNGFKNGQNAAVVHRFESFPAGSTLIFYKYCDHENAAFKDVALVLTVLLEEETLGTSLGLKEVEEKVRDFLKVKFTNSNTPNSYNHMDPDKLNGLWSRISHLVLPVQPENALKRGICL
Chain of Fibroblast growth factor 10 (Homo sapiens) (O15520 whole entry, looked up): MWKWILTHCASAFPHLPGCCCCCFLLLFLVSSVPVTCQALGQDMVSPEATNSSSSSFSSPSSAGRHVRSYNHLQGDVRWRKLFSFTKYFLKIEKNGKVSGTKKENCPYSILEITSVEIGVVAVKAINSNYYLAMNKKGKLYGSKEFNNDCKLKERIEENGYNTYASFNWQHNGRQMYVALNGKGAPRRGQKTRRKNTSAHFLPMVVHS
Chain of Epidermal growth factor receptor (Homo sapiens) (P00533 whole entry, looked up): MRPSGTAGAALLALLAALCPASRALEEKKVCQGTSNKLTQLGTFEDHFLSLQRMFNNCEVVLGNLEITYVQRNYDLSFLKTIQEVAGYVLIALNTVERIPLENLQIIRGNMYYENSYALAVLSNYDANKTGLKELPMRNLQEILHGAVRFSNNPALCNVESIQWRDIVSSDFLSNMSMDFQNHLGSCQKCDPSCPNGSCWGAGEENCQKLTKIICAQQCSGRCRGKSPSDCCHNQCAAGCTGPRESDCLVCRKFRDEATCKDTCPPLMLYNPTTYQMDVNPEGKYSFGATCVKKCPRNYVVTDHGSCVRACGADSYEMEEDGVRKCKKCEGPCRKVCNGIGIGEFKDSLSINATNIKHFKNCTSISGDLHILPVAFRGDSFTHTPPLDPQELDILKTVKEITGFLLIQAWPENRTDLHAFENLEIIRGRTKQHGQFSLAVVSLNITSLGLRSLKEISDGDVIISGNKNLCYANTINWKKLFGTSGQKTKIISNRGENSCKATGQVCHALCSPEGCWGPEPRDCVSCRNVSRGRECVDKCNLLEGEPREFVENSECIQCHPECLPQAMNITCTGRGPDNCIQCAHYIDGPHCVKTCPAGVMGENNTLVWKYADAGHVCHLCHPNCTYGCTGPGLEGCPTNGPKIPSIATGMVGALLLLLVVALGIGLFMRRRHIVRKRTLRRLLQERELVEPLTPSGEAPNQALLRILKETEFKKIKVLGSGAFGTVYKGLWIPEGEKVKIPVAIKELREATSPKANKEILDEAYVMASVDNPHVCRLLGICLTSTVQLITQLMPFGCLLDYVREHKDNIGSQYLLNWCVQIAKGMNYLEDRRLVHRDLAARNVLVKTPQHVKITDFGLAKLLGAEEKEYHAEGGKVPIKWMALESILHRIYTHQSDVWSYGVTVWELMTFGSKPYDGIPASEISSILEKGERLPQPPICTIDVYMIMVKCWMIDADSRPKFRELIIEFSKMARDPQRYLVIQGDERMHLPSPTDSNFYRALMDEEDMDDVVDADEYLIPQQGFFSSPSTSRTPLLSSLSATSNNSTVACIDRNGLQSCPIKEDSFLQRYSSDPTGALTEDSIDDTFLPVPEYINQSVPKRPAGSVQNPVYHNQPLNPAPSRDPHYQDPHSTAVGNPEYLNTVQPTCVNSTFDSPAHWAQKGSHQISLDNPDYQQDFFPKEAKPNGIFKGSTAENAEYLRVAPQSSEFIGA
Chain of Left-right determination factor 2 (Homo sapiens) (O00292 whole entry, looked up): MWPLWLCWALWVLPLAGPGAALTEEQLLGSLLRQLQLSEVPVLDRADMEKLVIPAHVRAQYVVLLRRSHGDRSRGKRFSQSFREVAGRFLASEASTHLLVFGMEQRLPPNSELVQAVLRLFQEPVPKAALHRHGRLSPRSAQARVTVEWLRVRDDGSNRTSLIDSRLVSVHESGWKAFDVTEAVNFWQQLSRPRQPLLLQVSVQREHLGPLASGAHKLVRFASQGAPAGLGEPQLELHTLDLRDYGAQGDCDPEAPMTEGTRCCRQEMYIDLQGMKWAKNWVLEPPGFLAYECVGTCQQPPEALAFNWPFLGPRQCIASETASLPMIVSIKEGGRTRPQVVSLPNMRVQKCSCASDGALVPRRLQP
Chain of Alpha-bungarotoxin (Bungarus multicinctus) (P60615 whole entry, looked up): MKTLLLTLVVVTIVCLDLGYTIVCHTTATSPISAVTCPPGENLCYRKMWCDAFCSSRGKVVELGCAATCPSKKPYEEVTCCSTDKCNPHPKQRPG
Chain of Dickkopf-related protein 1 (Homo sapiens) (O94907 whole entry, looked up): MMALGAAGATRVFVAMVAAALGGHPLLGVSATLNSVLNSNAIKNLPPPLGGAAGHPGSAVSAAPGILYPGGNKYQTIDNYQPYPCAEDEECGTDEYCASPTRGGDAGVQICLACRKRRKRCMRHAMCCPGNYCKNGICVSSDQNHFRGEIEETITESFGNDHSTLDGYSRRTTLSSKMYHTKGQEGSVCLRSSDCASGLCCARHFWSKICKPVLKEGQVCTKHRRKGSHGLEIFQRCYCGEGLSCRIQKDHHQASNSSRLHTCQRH
Chain of Follistatin-related protein 3 (Homo sapiens) (O95633 whole entry, looked up): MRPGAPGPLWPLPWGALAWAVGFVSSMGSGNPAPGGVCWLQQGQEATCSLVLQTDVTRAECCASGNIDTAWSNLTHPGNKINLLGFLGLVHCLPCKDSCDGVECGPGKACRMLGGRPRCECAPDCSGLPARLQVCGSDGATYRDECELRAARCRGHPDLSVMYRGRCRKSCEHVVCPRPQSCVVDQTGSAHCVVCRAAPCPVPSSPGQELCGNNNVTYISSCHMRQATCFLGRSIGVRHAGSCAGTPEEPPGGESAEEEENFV

Regarding `COCCOC(=O)N1C(=O)[C@@]2(c3cc(C#Cc4ccc(OC)cc4)ccc31)[C@H](c1ccccc1OCCO)N1[C@H](c3ccccc3)[C@H](c3ccccc3)OC(=O)[C@H]1[C@@H]2C(=O)N1CCCCCCC1`, the composite z-score was found to be 1.2 in experiment [1]; 2.8 in experiment [2]; 1.79 in [3]; 1.29 in experiment [5]; 1.34 in experiment [6]; 1.49 in experiment [7]. Further, the composite z-score in experiment [8] stood at 1.61; in [9] it was 2.12; in experiment [10], 1.91; in [11], 1.03; in experiment [13], 1.17; in [14] it was 2.84. The composite z-score was 1.6 in experiment [15]; 1.26 in experiment [16]; 2.59 in experiment [17]; 3.38 in experiment [18]; 5.26 in [19]; 1.8 in experiment [20]. The z-score is -1.38 (inactive) in [4] and -1.36 in [12].
Regarding `CC1CC/C=C\[C@H]2OC34C=CCN(c5ccc(Cl)cc5)C(=O)[C@H]3N(CCCCCO)C(=O)[C@]4(C)C2C(=O)O1` (stereo not given in full), the composite z-score in experiment [1] is 0.925; in experiment [2] it was -0.153; in experiment [3] it was 0.648; in experiment [5] it was -1.04; in [6], -0.798; in experiment [7], -1.24. The composite z-score in experiment [8] was -0.888; in [9], -1.98; in experiment [10], -0.497; in [11], -0.826; in experiment [13], -2.19; in experiment [14] it was -0.471. The composite z-score in [15] is 0.432; in [16], -0.247; in experiment [17] it was -0.0626; in experiment [18], -0.163; in experiment [19], -0.614; in experiment [20], -1.16. Also, the figures for the z-score in experiment [4] and in experiment [12] were 0.4 (inactive) and 0.315, respectively.
Take `C[N+](C)(C)CCCCCCNC(=O)[C@H]1C[C@H]2C(=O)N[C@@H](Cc3ccccc3)C(=O)N2[C@H]1c1ccc(O)cc1`: the composite z-score is 1.27 in [1]; -0.265 in experiment [2]; -0.534 in experiment [3]; 0.98 in [5]; 0.637 in experiment [6]; 0.192 in experiment [7]. Further, the composite z-score was 0.894 in [8]; 0.834 in [9]; 0.445 in experiment [10]; -0.306 in [11]; 1.09 in experiment [13]; -0.667 in [14]. For the same molecule, the composite z-score is -0.973 in experiment [15]; 0.0873 in [16]; -0.0146 in [17]; -0.175 in [18]; 0.302 in experiment [19]; 0.966 in experiment [20]. Moreover, the z-score is -0.0288 (inactive) in experiment [4] and 0.975 in experiment [12].
Consider `C=CC[C@]1(C(=O)NCCN2CCOCC2)N=C(c2ccc(OCCCO)cc2)O[C@H]1c1ccccc1CN=[N+]=[N-]`, for which the composite z-score is 0.817 in experiment [1]; 0.96 in [2]; 0.723 in [3]; 1.2 in experiment [5]; 0.703 in [6]; 0.409 in experiment [7]. Further, the composite z-score is -0.0125 in experiment [8]; 1.54 in experiment [9]; 1.57 in experiment [10]; 0.396 in [11]; 0.632 in [13]; 0.21 in experiment [14]. Besides, the composite z-score in experiment [15] is -0.528; in experiment [16], 0.0023; in experiment [17], -0.203; in [18], -0.193; in experiment [19], 0.554; in [20] it was -0.0452. Besides, the z-score is 0.346 (inactive) in experiment [4] and -1.59 in [12].
In the case of `CC(CO)N1C(=O)[C@@H]2[C@H]3C(=O)OCC=C[C@H]3OC23C=CCN(Cc2ccccc2)C(=O)[C@@H]13` (stereo not given in full), the composite z-score in experiment [1] was 0.978; in experiment [2] it was -0.321; in experiment [3] it was 0.247; in experiment [5], -0.49; in experiment [6], -1.23; in experiment [7], -1.18. Moreover, the composite z-score in [8] was -0.578; in [9], -0.567; in experiment [10] it was 0.056; in experiment [11], -1.13; in experiment [13], -0.509; in experiment [14], -0.216. Moreover, the composite z-score in experiment [15] is -0.324; in experiment [16] it was 0.206; in [17] it was -0.211; in [18] it was -0.273; in experiment [19], -0.5; in experiment [20], -0.221. The results for the z-score in [4] and in experiment [12] were -1.11 (inactive) and -0.254, respectively.
